# Measurements taken from PubChem BioAssay AID687009 (National Center for Advancing Translational Sciences (NCATS), 2013).
# Inconclusive results are not listed. Calls of active or inactive are those of the source. The call rests on the fitted dose curve; in most records, active means well fitted curve in the direction sought with a large enough effect; inconclusive means small, poorly fitted or top-dose-only effect, or another doubt; inactive means no such curve, though single readings can be large or run the other way.
# Molecular target: Lysine-specific histone demethylase 1A (Homo sapiens) (UniProt O60341)
# Test: qHTS Assay for Inhibitors of Human Jumonji Domain Containing 2E (JMJD2E): Counterscreen with LSD1
# From the text: The fine interplay among methylation states of several lysine residues on the tails of histone proteins is a major determinant of the transcriptional state of the associated DNA coding regions and is commonly referred to as the histone code. Histone lysine demethylases catalyze the removal of methyl groups from methylated lysine sidechains on histones H3 and H4, thus antagonizing the reactions catalyzed by histone lysine methyltransferases. […] In search for novel inhibitors of JMJD2E demethylase, a member of the largest set of histone demethylases belonging to the Fe(II) and 2-oxoglutarate oxygenase (2OG) superfamily, we performed a quantitative high-throughput screen (Inglese 2006) by using an assay which utilizes a trimethylated peptide substrate corresponding to a fragment of histone H3 (sequence ARKme3STGGK) with detection of the formaldehyde co-product in real time by a formaldehyde dehydrogenase (FDH) coupled reaction. […]
# The assay was performed in a buffer containing 10 mM HEPES, Na pH 7.5, 5 mM MgCl2, 50 mM KCl, 0.01% Nonidet P-40, and 0.1% BSA. […] The plate was then centrifuged at 1,000 rpm for 15 seconds, and the fluorescence intensity was recorded on a ViewLux High-throughput CCD imager (Perkin-Elmer) using standard TAMRA optics (525 nm excitation and 598 nm emission). The plate was then incubated for 30 min at room temperature, and a second read on the ViewLux was performed. […]
structure (smiles),measurement,value
CN1CCN(c2cnc3c(O)ccc(C(=O)O)c3c2)CC1,outcome,inactive
